Experiment [1] can be described thus: A CellTox Green Cytotoxicity Assay to monitor cytotoxicity in HEK293 cells - 32 hour (AID 1224881). Note: nearly all actives have a fitted effect of over 40% in size. Note: potency is the fitted concentration of half-maximal effect. The method in brief:
(§1)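 Nonlytic real-time cytotoxicity: HEK293 + CellTox Green reagent plated, 5 h preincubation, pintool compound addition (23 nL in DMSO), 37 C for 40 h, fluorescence measured at successive time points.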

A short description of experiment [2]: A CellTox Green Cytotoxicity Assay to monitor cytotoxicity in HepG2 cells - 0 hour (AID 1224882). Note: nearly all actives have a fitted effect of over 35% in size. The method in brief: (§2)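 Read-out is fluorescence of a cyanine dye excluded from live cells that stains DNA of dead HepG2 cells, with signal proportional to cytotoxicity. Plates were read at 0, 8, 16, 24, 32 and 40 h after compound addition.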
Experiment [3] in a line: A CellTox Green Cytotoxicity Assay to monitor cytotoxicity in HEK293 cells - 8 hour (AID 1224884). Note: nearly all actives have a fitted effect of over 35% in size. Note: potency is the fitted concentration of half-maximal effect. The method in brief:
as §1

Experiment [4] is described as follows: qHTS RealTime-Glo MT Cell Viability Assay in HepG2 cells - 16 hour (AID 1224885). Note: nearly all actives have a fitted effect of over 50% in size. Note: potency is the fitted concentration of half-maximal effect. The method in brief: (§3)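 Real-time, nonlytic viability: 600 HepG2 cells/well mixed with NanoLuc enzyme plus prosubstrate; 5 h settle, compound (DMSO) added by pintool; luminescence monitored over 40 h at 37 C.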
The nature of experiment [5]: A CellTox Green Cytotoxicity Assay to monitor cytotoxicity in HEK293 cells - 16 hour (AID 1224888). Note: nearly all actives have a fitted effect of over 35% in size. Note: potency is the fitted concentration of half-maximal effect. The method in brief:
as §1

Experiment [6] is described as follows: qHTS RealTime-Glo MT Cell Viability Assay in HEK293 cells - 24 hour (AID 1224886). Note: nearly all actives have a fitted effect of over 50% in size. Note: potency is the fitted concentration of half-maximal effect. The method in brief:
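Cells + reagent dispensed (600 cells/well, HEK293) → 5 h at 37 C/5% CO2 → 23 nL compound in DMSO pinned → 40 h at 37 C → luminescence read at 0, 8, 16, 24, 32, 40 h.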
In general terms: Quantitative high-throughput screening tests each substance at several concentrations.

Experiment [7] in a line: qHTS RealTime-Glo MT Cell Viability Assay in HEK293 cells - 8 hour (AID 1224887). Note: nearly all actives have a fitted effect of over 50% in size. Note: potency is the fitted concentration of half-maximal effect. The method in brief:
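Cells were seeded together with NanoLuc luciferase and a prosubstrate that viable cells reduce to a luciferase substrate. After a 5 h incubation at 37 C/5% CO2, compounds were added and luminescence was measured repeatedly during 40 h of treatment.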

A short description of experiment [8]: qHTS RealTime-Glo MT Cell Viability Assay in HepG2 cells - 0 hour (AID 1224889). Note: nearly all actives have a fitted effect of over 50% in size. The method in brief:
as §3

The nature of experiment [9]: A CellTox Green Cytotoxicity Assay to monitor cytotoxicity in HepG2 cells - 32 hour (AID 1224883). Note: nearly all actives have a fitted effect of over 50% in size. Note: potency is the fitted concentration of half-maximal effect. The method in brief: as §2

Inconclusive results are not listed. The source made the active and inactive calls. Calls come from the whole dose curve; as a rule, active = well fitted curve in the direction sought with a large enough effect in the repeat runs; inconclusive = weak or mixed curves; inactive = no such curve, though single readings can be large; an effect the other way counts as inactive or inconclusive.

For `CC(c1ccc(O)cc1)(c1ccc(O)cc1)c1ccc(O)cc1`, the Potency result in [1], in experiment [2], in [3], in experiment [4] and in [5] was “inactive” each time.
Regarding `N#CCc1ccccc1`, the Potency entry in experiment [1], in experiment [2], in [3], in experiment [4], in [6] and in experiment [7] was “inactive” each time. Moreover, the Potency entry in experiment [5] and in experiment [8] was “inactive” each time.
In the case of `CC1(C)[C@H](C=C(Cl)Cl)[C@@H]1C(=O)O[C@@H](C#N)c1cccc(Oc2ccccc2)c1`, the Potency entry in experiment [2], in experiment [9], in experiment [4], in [6], in experiment [7] and in experiment [5] was “inactive” in each case. In [8], the Potency entry is “inactive”.
Regarding `CCOc1nc(F)cc2nc(S(=O)(=O)Nc3c(Cl)cccc3Cl)nn12`, the Potency entry in [2], in [9], in experiment [3], in [4], in experiment [6] and in experiment [7] was “inactive” in each case. The Potency entry in experiment [5] is “inactive”.
For `CCC(Cl)CCl` (stereo unspecified), the Potency result in experiment [1], in experiment [2], in [9], in [4], in [6] and in experiment [7] was “inactive” in each case. In addition, the Potency entry in experiment [8] was “inactive”.
Regarding `CC(C)(C)c1cc([N+](=O)[O-])cc([N+](=O)[O-])c1O`, the Potency entry in [2], in experiment [4], in experiment [7] and in experiment [5] was “inactive” in each case.
Consider `CCOP(O)OCC`, for which the Potency entry in experiment [1], in [2], in experiment [3], in [4], in experiment [6] and in [7] was “inactive” in each case. The Potency result in experiment [5] and in experiment [8] was “inactive” throughout.
In the case of `O=[N+]([O-])c1ccc(F)c([N+](=O)[O-])c1`, the Potency entry in [1], in [2], in experiment [9], in [3], in [4] and in experiment [5] was “inactive” in each case. The Potency result in [8] is “inactive”.
Consider `Clc1ccc(C(OCCN2CCCCC2)c2ccccc2)cc1` (stereo unspecified), for which the Potency entry in experiment [2], in experiment [4], in experiment [7], in [5] and in [8] was “inactive” in each case.
Consider `CCC(C)(NC(=O)c1cc(Cl)c(C)c(Cl)c1)C(=O)CCl` (stereo unspecified), for which the Potency result in [2], in experiment [3], in [5] and in experiment [8] was “inactive” each time. The Potency in experiment [4] was 49.3 µM (active); in experiment [6], 24.7 µM (active); in experiment [7], 27.7 µM (active).
As to `C/C=C/C=O`, the Potency entry in experiment [1], in experiment [2], in experiment [3], in [4], in experiment [6] and in [7] was “inactive” throughout. Besides, the Potency result in [5] and in experiment [8] was “inactive” each time.
In the case of `O=[N+]([O-])c1cc(C(F)(F)F)cc([N+](=O)[O-])c1Cl`, the Potency result in experiment [1], in experiment [2], in experiment [9], in experiment [3], in experiment [4] and in experiment [5] was “inactive” throughout. The Potency entry in experiment [8] was “inactive”. In experiment [7], the Potency is 43.8 µM (active).
Turning to `CN1[C@@H]2CC[C@H]1CC(OC(=O)c1cc(Cl)cc(Cl)c1)C2` (stereo partly specified), the Potency result in experiment [1], in [2], in experiment [7], in experiment [5] and in [8] was “inactive” throughout. The Potency in experiment [9] is 23.9 µM (active).
In the case of `CC(O)(CS(=O)(=O)c1ccc(F)cc1)C(=O)Nc1ccc(C#N)c(C(F)(F)F)c1` (stereo unspecified), the Potency entry in experiment [1], in experiment [2], in experiment [9] and in experiment [5] was “inactive” in each case.
Turning to `O=[N+]([O-])C(Br)(CO)CO`, the Potency entry in experiment [1], in experiment [2], in [3], in [7], in experiment [5] and in experiment [8] was “inactive” in each case.
Turning to `NS(=O)(=O)C(F)(F)C(F)(F)C(F)(F)C(F)(F)C(F)(F)C(F)(F)C(F)(F)C(F)(F)F`, the Potency result in experiment [1], in [2], in [3], in experiment [4], in experiment [6] and in experiment [7] was “inactive” in each case. The Potency result in experiment [5] and in [8] was “inactive” each time.
For the compound `CC(C)(OO)c1ccccc1`, the Potency entry in experiment [2], in experiment [9], in experiment [3], in experiment [4], in [6] and in experiment [7] was “inactive” each time. The Potency entry in [5] is “inactive”.
Take `BrCC(Br)C1CCC(Br)C(Br)C1` (stereo unspecified): the Potency entry in [1], in experiment [2], in [4], in experiment [5] and in experiment [8] was “inactive” each time.
For the compound `COC(N)=O`, the Potency entry in experiment [1], in [2], in experiment [3], in experiment [4], in experiment [6] and in experiment [7] was “inactive” in each case. The Potency result in experiment [5] and in experiment [8] was “inactive” each time.
As to `II`, the Potency entry in [2], in [6] and in experiment [7] was “inactive” each time. Besides, the Potency in experiment [9] was 38.9 µM (active); in experiment [3] it was 34.7 µM (active); in experiment [4], 27.5 µM (active); in [5], 38.9 µM (active).
Turning to `O=C(N[C@H](c1ccccc1)[C@@H]1CN2CCC1CC2)c1c(Cl)ccc(C(F)(F)F)c1Cl`, the results for the Potency in experiment [1] and in experiment [6] were 78.8 µM (active) and 70.2 µM (active), respectively. The Potency result in [2], in [4], in [7] and in [8] was “inactive” each time.
As to `O=S(=O)(O)C(F)(F)C(F)(F)C(F)(F)C(F)(F)F`, the Potency entry in experiment [1], in experiment [9], in experiment [3], in [4], in experiment [5] and in experiment [8] was “inactive” each time.
`O=C(OC1CCCCC1)c1ccccc1C(=O)OC1CCCCC1`: the Potency result in experiment [1], in experiment [2], in experiment [9], in experiment [4], in [6] and in [7] was “inactive” throughout. Further, the Potency result in experiment [5] and in experiment [8] was “inactive” in each case.
With `OCCCBr`, the Potency result in experiment [1], in experiment [2], in experiment [9], in experiment [4], in experiment [6] and in experiment [7] was “inactive” each time. In addition, in [8], the Potency result was “inactive”.
As to `CCOC(=O)C(Cl)C(C)=O` (stereo unspecified), the Potency entry in experiment [2], in [4], in experiment [6], in experiment [7], in experiment [5] and in [8] was “inactive” each time.
`CC(C)N(C(=O)COc1nnc(C(F)(F)F)s1)c1ccc(F)cc1`: the Potency entry in [1], in experiment [2], in [3], in experiment [5] and in experiment [8] was “inactive” each time. Further, the Potency in experiment [7] is 34.7 µM (active).

Source of the values: PubChem BioAssay (Tox21).
